Laboratory results published in PubChem BioAssay (NCATS).
Results filed as inconclusive are left out. Active and inactive are the calls of the source. Unless noted, calls follow the shape of the full dose curve.

Legend:
[1] = qHTS for Inhibitors of the Functional Ribonucleoprotein Complex (vRNP) of Lassa (LASV) Arenavirus: LASV Primary Screen - GLuc reporter signal (AID 1347082; calls by dose curve; tested in HEK293 reporter line; also: nearly all actives have a fitted effect of over 60% in size)
[2] = qHTS for Inhibitors of the Functional Ribonucleoprotein Complex (vRNP) of Lassa (LASV) Arenavirus: Viability assay - alamar blue signal for LASV Primary Screen (AID 1347083; calls by dose curve; tested in HEK293 reporter line; also: nearly all actives have a fitted effect of over 80% in size)
[3] = qHTS for Inhibitors of the Functional Ribonucleoprotein Complex (vRNP) of Lymphocytic Choriomeningitis Arenaviruses (LCMV): Viability assay - alamar blue signal for LCMV Primary Screen (AID 1347085; calls by dose curve; tested in HEK293 reporter line; also: nearly all actives have a fitted effect of over 80% in size)
[4] = target: Nucleoprotein (Lymphocytic choriomeningitis virus (strain Armstrong)) (UniProt P09992); test: qHTS for Inhibitors of the Functional Ribonucleoprotein Complex (vRNP) of Lymphocytic Choriomeningitis Arenaviruses (LCMV): LCMV Primary Screen - GLuc reporter signal (AID 1347086); also: nearly all actives have a fitted effect of over 70% in size
% is scaled to controls: 0 for no effect and ±100 for the full control effect.
Also: series mostly up to about 57 µM.

Chain of Nucleoprotein (Lymphocytic choriomeningitis virus (strain Armstrong)) (P09992 whole entry, looked up): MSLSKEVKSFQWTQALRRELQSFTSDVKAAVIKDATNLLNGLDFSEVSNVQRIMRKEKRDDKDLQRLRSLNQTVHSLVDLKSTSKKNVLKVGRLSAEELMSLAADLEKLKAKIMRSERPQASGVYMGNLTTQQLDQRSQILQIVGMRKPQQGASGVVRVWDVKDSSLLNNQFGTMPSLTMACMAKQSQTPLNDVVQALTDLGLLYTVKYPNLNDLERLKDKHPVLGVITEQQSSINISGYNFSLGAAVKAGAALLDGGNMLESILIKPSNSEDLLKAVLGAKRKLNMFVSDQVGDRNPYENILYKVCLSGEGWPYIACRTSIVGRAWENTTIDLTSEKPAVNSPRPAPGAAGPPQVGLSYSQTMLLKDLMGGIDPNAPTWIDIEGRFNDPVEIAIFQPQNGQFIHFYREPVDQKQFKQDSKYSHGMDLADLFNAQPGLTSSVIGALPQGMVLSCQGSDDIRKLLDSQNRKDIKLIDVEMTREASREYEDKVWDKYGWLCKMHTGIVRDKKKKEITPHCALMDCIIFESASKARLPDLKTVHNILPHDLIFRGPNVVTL

CC(=O)c1ccc(O)c(C(N)=O)c1
inactive: Potency [1] | Potency [2] | Potency [3] | Potency [4]

O=C1[C@@H]2[C@H]3CC[C@H](C3)[C@@H]2C(=O)N1CCCCN1CCN(c2ncccn2)CC1
inactive: Potency [1] | Potency [2] | Potency [3] | Potency [4]

CC(CCc1ccc(O)cc1)NCCc1ccc(O)c(O)c1 (stereo unspecified)
inactive: Potency [1] | Potency [2] | Potency [3] | Potency [4]

Nc1ccc(C(=O)O)cc1
inactive: Potency [1] | Potency [2] | Potency [3] | Potency [4]

C/C=C/C=N/NC(=O)c1ccncc1
inactive: Potency [1] | Potency [2] | Potency [3] | Potency [4]

CCOC(=O)[C@H](CCc1ccccc1)N[C@@H](C)C(=O)N1CCC[C@H]1C(=O)O
inactive: Potency [1] | Potency [2] | Potency [3] | Potency [4]

CC(C)=CCC1C(=O)N(c2ccccc2)N(c2ccccc2)C1=O
inactive: Potency [1] | Potency [2] | Potency [3] | Potency [4]

O=C(O)CCCC[C@@H]1SC[C@@H]2NC(=O)N[C@@H]21
inactive: Potency [1] | Potency [2] | Potency [3] | Potency [4]

CC(=O)c1ccc(S(=O)(=O)NC(=O)NC2CCCCC2)cc1
inactive: Potency [1] | Potency [2] | Potency [3] | Potency [4]

Cc1cn([C@@H]2O[C@H](CO)[C@@H](O)[C@H]2F)c(=O)[nH]c1=O
inactive: Potency [1] | Potency [2] | Potency [3] | Potency [4]

O=C(CO)[C@@H](O)[C@H](O)[C@@H](O)CO
inactive: Potency [1] | Potency [2] | Potency [3] | Potency [4]

NC(=O)NC1N=C([O][Al])NC1=O (stereo unspecified)
inactive: Potency [1] | Potency [2] | Potency [3] | Potency [4]

Cn1c(=O)c2c(ncn2CCO)n(C)c1=O
inactive: Potency [1] | Potency [2] | Potency [3] | Potency [4]

COc1ccc(C(=O)c2ccccc2)c(O)c1
inactive: Potency [1] | Potency [2] | Potency [3] | Potency [4]

Cc1ccc(C(C)C)c(O)c1
inactive: Potency [1] | Potency [2] | Potency [3] | Potency [4]

NC(N)=NCCN1CCCCCCC1
inactive: activity change, negative = inhibition [1] 1.43% [at 0.757 µM] | activity change, negative = reduced viability [2] 1.98% [at 0.757 µM] | activity change, negative = lower viability [3] 5.22% [at 0.757 µM] | activity change, negative = inhibition [4] -0.256% [at 0.757 µM]

NS(=O)(=O)c1ccc(C(=O)O)cc1
inactive: Potency [1] | Potency [2] | Potency [3] | Potency [4]

CN1C[C@@H]2C[C@H]1CN2c1cc2c(cc1F)c(=O)c(C(=O)O)cn2C1CC1
inactive: Potency [1] | Potency [2] | Potency [3] | Potency [4]

O=C(CCOCCOCCOCCOCCC(=O)Nc1c(I)cc(I)c(C(=O)O)c1I)Nc1c(I)cc(I)c(C(=O)O)c1I
inactive: Potency [1] | Potency [2] | Potency [3] | Potency [4]

Cn1nnc2c(C(N)=O)ncn2c1=O
inactive: Potency [1] | Potency [2] | Potency [3] | Potency [4]

COC(=O)C1=C(C)NC(C)=C(C(=O)OCCc2ccc(N3CCN(C(c4ccccc4)c4ccccc4)CC3)cc2)C1c1cccc([N+](=O)[O-])c1 (stereo unspecified)
inactive: Potency [1] | Potency [2] | Potency [3] | Potency [4]

CC(NN)c1ccccc1 (stereo unspecified)
inactive: Potency [1] | Potency [2] | Potency [3] | Potency [4]

CC(=O)O[C@@H]1C(=O)O[C@@H]2[C@H]1OC(=O)[C@@H]2OC(C)=O
inactive: Potency [1] | Potency [2] | Potency [3] | Potency [4]

Cc1cnc(NC(=O)C2=C(O)c3ccccc3S(=O)(=O)N2C)s1
inactive: Potency [1] | Potency [2] | Potency [3] | Potency [4]

Cc1c(NC(=O)c2cccnc2)c(=O)n(-c2ccccc2)n1C
inactive: Potency [1] | Potency [2] | Potency [3] | Potency [4]

CCCCN(CCCC)CCCOC(=O)c1ccc(N)cc1
inactive: Potency [1] | Potency [2] | Potency [3] | Potency [4]

COc1ccc(C(=O)N2CCN(CC(=O)N3CCOCC3)CC2)cc1
inactive: Potency [1] | Potency [2] | Potency [3] | Potency [4]

CN(CC1(C)CCCO1)S(=O)(=O)c1ccc(Cl)c(S(N)(=O)=O)c1 (stereo unspecified)
inactive: Potency [1] | Potency [2] | Potency [3] | Potency [4]

Cc1nc([N+](=O)[O-])cn1-c1ccc([N+](=O)[O-])cc1
inactive: Potency [1] | Potency [2] | Potency [3] | Potency [4]

CN1[C@@H]2CC(OC(=O)[C@H](CO)c3ccccc3)C[C@H]1[C@@H]1O[C@@H]12 (stereo partly specified)
inactive: Potency [1] | Potency [2] | Potency [3] | Potency [4]

Nc1ccc([N+](=O)[O-])c(C(F)(F)F)c1
inactive: Potency [1] | Potency [2] | Potency [3] | Potency [4]

CCOC(=O)[C@H](CCc1ccccc1)N[C@@H](C)C(=O)N1[C@H](C(=O)O)C[C@H]2CCCC[C@@H]21
inactive: Potency [1] | Potency [2] | Potency [3] | Potency [4]

CCCCCCCCCCCCCCCCN
inactive: Potency [1] | Potency [2] | Potency [3] | Potency [4]

CCN(CC)C(C)CN1c2ccccc2Sc2ccccc21 (stereo unspecified)
inactive: Potency [1] | Potency [2] | Potency [3] | Potency [4]
